About 14,000 (4.5%) of roughly 310,000 compounds showed an effect of 50% or more. Effects have a minus sign here. The entries come from a sample that favours strong results as a whole.
biological target: human ether-à-go-go-related gene (hERG) potassium channel (human, UniProt Q12809); assay: primary screen, population patch clamp on CHO cells stably expressing hERG; higher = less effect of the substance
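Further: peak tail current of the secondary pulse compared with the same well before compound.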

Sequence of human ether-à-go-go-related gene (hERG) potassium channel (Q12809 whole entry, looked up): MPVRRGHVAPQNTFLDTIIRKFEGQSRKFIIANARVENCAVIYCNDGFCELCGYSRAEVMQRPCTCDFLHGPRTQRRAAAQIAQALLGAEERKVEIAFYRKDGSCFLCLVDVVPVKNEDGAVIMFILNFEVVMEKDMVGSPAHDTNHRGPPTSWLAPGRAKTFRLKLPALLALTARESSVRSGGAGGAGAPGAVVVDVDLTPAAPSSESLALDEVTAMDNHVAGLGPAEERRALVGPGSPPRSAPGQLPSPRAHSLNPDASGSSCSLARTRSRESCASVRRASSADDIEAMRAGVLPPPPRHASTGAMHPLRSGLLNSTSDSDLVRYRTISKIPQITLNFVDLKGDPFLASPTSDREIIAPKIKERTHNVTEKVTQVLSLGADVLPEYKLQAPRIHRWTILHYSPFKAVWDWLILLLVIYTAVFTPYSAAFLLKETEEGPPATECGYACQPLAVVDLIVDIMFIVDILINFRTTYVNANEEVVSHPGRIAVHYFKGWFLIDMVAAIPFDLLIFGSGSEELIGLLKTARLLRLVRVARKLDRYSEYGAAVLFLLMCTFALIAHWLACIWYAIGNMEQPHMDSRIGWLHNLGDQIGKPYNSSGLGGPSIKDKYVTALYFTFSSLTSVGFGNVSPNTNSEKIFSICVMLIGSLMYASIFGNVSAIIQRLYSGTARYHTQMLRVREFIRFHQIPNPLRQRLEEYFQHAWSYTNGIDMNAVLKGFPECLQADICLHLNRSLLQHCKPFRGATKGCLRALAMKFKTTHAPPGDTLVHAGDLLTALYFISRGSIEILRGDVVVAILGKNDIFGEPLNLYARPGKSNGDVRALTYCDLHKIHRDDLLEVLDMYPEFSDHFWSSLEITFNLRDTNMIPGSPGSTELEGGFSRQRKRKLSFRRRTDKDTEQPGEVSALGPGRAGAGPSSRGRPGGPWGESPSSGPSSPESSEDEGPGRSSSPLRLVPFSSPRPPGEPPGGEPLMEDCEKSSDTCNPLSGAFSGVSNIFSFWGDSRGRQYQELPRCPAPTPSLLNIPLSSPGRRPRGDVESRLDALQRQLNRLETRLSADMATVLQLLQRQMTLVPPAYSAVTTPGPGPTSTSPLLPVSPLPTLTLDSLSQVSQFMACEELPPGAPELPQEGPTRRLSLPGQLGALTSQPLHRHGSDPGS

SMILES | hERG current change (%, negative = inhibition) at 10uM
CCN(CC)S(=O)(=O)c1cc(-c2nn(C)c(=O)c3ccccc23)ccc1C | -53.5%
COc1ccc(C2CC(c3ccccc3)Nc3nc(NS(C)(=O)=O)nn32)cc1 (stereo not shown) | 7.1%
CCNc1oc(-c2cccc3ccccc23)nc1C#N | 15.7%
Cc1cccc(S(=O)(=O)N2CCN(Cc3ccc4c(c3)OCO4)CC2)c1 | -35.2%
CCCCCCC(O)(CCN1CCCCC1)c1ccccc1.Cl (stereo not shown) | -70.3%
COc1cc(C(=O)N2CCC(n3cnc4cc(F)ccc43)CC2)cc(OC)c1OC | -56.9%
O=C(CCCOc1ccc(Cl)cc1Cl)NCCCn1ccnc1 | -62.5%
Cc1c2cnn(CC(=O)N3CCC4(CC3)OCCO4)c(=O)c2c(C)n1Cc1ccccc1F | 6.7%
Cc1ccc2nc(-c3ccccc3)cc(C(=O)N(C)CC(=O)Nc3ccccc3Br)c2c1 | -11%
CN(C)C=O.O=C(NCCc1ccccc1)c1oc2ccccc2c1COc1ccccc1 | 12.4%
Cc1ccc(C(C)C)c(OC(=O)/C=C/c2ccccc2)c1 | 9.52%
Cc1ccsc1C(=O)NCC(C)(C)N1CCOCC1 | -9.41%
COc1cc(C(=O)O/N=C(\N)Cc2ccc([N+](=O)[O-])cc2)cc(OC)c1OC | -68.9%
Cc1nn(Cc2ccccc2)c(C)c1C(=O)OCC(=O)c1cc(C)n(CC(F)(F)F)c1C | -2.57%
COc1ccc(CN2CCNC(=O)C2CC(=O)NCC2CCOCC2)c(C)c1C (stereo not shown) | -19.6%
CC(C)(C)NC(=O)C(=O)NNC(=O)c1cccc(F)c1 | 18.1%
CC1CCN(S(=O)(=O)c2cc([N+](=O)[O-])ccc2Cl)CC1 | -24%
CCCN(CCC)CCCNC(=O)c1cn(CC)c2ccc(S(=O)(=O)N3CCc4ccccc4C3)cc2c1=O | -69.9%
c1ccc(-c2ncc(CN3CCN(c4ccccn4)CC3)[nH]2)cc1 | -14.1%
COc1ccc(C(CCNCc2ccc(OC(C)C)cc2)C(C)C)cc1 (stereo not shown) | -39%
CCOC(=O)C1CCN(C(=O)CSc2n[nH]c(=O)[nH]c2=O)CC1 | 7.16%
O=C(Nc1ccc(Nc2ccccc2)cc1)c1c(F)c(F)c(F)c(F)c1F | 22.9%
CCOc1cccc(C2/C(=C(/O)c3ccc4c(c3)CC(C)O4)C(=O)C(=O)N2CCN2CCOCC2)c1 (stereo not shown) | 14.7%

SMILES | hERG current change (%, negative = inhibition) at 10uM
Cc1cc(C)n(-c2ccc(NC(=O)C3CCN(Cc4ccc(C)o4)CC3)cc2)n1 | -16.6%
Cc1ccc(N(CC(=O)Nc2ccc(F)cc2)S(=O)(=O)N2CCCC2)cc1 | -27.1%
CCOC(=O)c1c(CN2CCN(Cc3ccccc3)CC2)n(C)c2cc(Br)c(OC)cc12 | 7.08%
Cn1c(CN2CCN(C(=O)c3ccccc3)CC2)nc2cc([N+](=O)[O-])ccc21 | -67.3%
Cc1nc(-c2ccc(S(=O)(=O)N3CCOCC3)cc2)cs1 | 12.8%
O=C(Nc1ccccc1)Nc1cc(S(=O)(=O)N2CCOCC2)ccc1N1CCCC1 | -71%
CC1CCCCN1S(=O)(=O)c1ccc(NC(=O)c2cccc(-n3cnnn3)c2)cc1 (stereo not shown) | -18.4%
Oc1cccc2nc3ccccc3nc12 | 2.6%
COc1ccc(CCN2C(=O)N[C@@H](CCC(=O)O)C2=O)cc1 | 19%
CCN(CC)C(=S)NC(=O)Cc1ccccc1 | 16.1%
Cc1ccc(C)c(-c2[nH]ncc2CN2CCCC(CO)(Cc3ccccc3C)C2)c1 (stereo not shown) | -47.8%
OC(CN1CCOCC1)c1ccc(F)cc1 (stereo not shown) | 12.6%
CCOC(=O)c1c(C)n(CC(O)CN2CCOCC2)c2cc(Br)c(OC)cc12.Cl (stereo not shown) | -24%
COc1ccc(-c2ccc(C#N)c(SCC(=O)OCc3ccccc3)n2)cc1OC | -2.31%
N#Cc1ccccc1NCC(=O)N1CCN(S(=O)(=O)c2ccccc2)CC1 | -1.49%
O=C(/C=C/c1ccccc1Cl)N1CCN(c2ncccn2)CC1 | -32.4%
COc1cc(OC)c(C#N)c(S(=O)(=O)Cc2ccccc2)c1 | -3.9%
COC(=O)C1(Cc2cc(-c3ccc(Cl)cc3)no2)CCN(C(=O)OC(C)(C)C)CC1 | -22.8%
CN(CC(=O)Nc1ccc(C#N)cc1)CC(=O)Nc1ccc(N2CCOCC2)cc1 | -56.3%
CCN1CCC(N2CCN(c3ccc(F)cc3)CC2)CC1 | -5.34%
CC1CCc2nc(NC(=O)CN3CCOCC3)sc2C1 (stereo not shown) | -4.5%
C/C(=N/OC(=O)c1c(F)cccc1F)c1nccs1 | 3.34%
Cc1ccc(C(C)C)c(OCC(O)CNC2CCCC2)c1.Cl (stereo not shown) | -51.9%

Reference: article PMC4336329 (PLoS ONE, 2015)
